A selection: hits, their analogues and other compounds. The true share with any hit is near 4.7%.
D1 PAM: enhances dopamine response at the human D1 receptor; AID 504651; HEK293 TREx D1 cells, calcium flux, dopamine EC20 potentiation; potentiation, % at 10 µM; 360,000 tested, 0.036% active; P21728; in the data active = potentiation above about 30%; note: 0% is about no effect
Target sequence (P21728 whole entry, looked up): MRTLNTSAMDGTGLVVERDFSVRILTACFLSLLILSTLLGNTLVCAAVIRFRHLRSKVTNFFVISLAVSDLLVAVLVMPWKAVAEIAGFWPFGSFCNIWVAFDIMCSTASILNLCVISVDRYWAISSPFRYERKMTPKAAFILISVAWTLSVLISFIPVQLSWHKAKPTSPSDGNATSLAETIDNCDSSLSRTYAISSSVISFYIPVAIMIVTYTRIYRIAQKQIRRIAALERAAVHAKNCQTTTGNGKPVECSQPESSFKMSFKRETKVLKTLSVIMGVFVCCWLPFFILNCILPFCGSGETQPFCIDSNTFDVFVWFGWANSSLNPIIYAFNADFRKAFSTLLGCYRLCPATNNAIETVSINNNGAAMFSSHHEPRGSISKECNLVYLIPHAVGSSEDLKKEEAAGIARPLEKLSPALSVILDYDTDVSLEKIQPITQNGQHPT
TRHR PAM: allosterically enhances the human TRH receptor; P34981; TRHR cells, fluo-8 calcium fluorescence, EC20 TRH enhancement; enhancement, % at 2 µM; 360,000 tested, 0.66% active; in the data active = enhancement above about 30%; note: 0% is about no effect
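Enhancer read-out: after compound pinning and an initial kinetic agonist-mode read, an EC20 of TRH (10 nM final) was injected and fluo-8 calcium signal (Ex 480/Em 530) followed at 1 s/cycle for 100 cycles in TRHR-expressing cells.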
D1 antagonist: blocks dopamine activation of the human D1 receptor; HEK293 TREx D1 cells, calcium flux, dopamine EC80; active compounds read low; activity change, negative = inhibition, % at 10 µM; 360,000 tested, 3.2% active; in the data active = activity change below about -30%; note: % is set by controls: 0 for no effect and ±100 for the full control effect
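Using tetracycline-induced force-coupled D1 Hek293 cells and a calcium dye, signals were followed for 180 s after compound, then for 180 s after EC80 dopamine, to detect inhibitors.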
D1 ag: activates the human D1 dopamine receptor. 360,000 tested, 1% active. HEK293 T-REx D1 cells, calcium flux, agonist mode. P21728. activation, % at 2 µM; note: 0% is about no effect
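Tetracycline-induced HEK293 TREx D1 cells, force-coupled to calcium signalling, were dye-loaded with a no-wash calcium kit. Compound was pin-added after a 10 s baseline. Fluorescence was read kinetically at 1 cycle/s for 180 s, with calcium rises flagged as agonism.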
TRHR agonist: TRH receptor (human) agonism | TRHR cells, calcium flux fluo-8, FDSS agonist mode | P34981 | activation, % at 2 µM | AID 493084 | 360,000 tested, 0.18% active; note: 0% is about no effect
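Agonist-mode FDSS calcium read (Ex 480/Em 530, 1 s cycles) in 1536-well TRHR cells with fluo-8 dye, after 10-cycle baseline and 23 nL compound addition; TRH at EC20 (10 nM final) added afterwards for the enhancer phase.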
Active calls of the source: *; ! = not active in a repeat. Cut-off read from the data, not from the text of the source, unless noted: active = activation above about 30%; inactive = the rest.

What do the screens show for `O=C1CCCC2=C1C(c1ccco1)Nc1ccc3ccccc3c12` (stereo not drawn)?
D1 PAM: -18; TRHR PAM: 25; D1 antagonist: -36*; D1 ag: 8; TRHR agonist: 0

How did CCCN1CCN(CCCNC(=O)c2cc3c(s2)-c2c(C)cccc2OC3)CC1 do in these assays?
D1 PAM: -10; TRHR PAM: -2; D1 antagonist: -38*!; D1 ag: 5; TRHR agonist: 0

Results for O=C(NC(=O)N1CCN(c2cccc(Cl)c2)CC1)c1ccc(Cl)cc1 ?
D1 PAM: -19; TRHR PAM: -2; D1 antagonist: -37*; D1 ag: 10; TRHR agonist: 3

What do the screens show for `NC1=NC(=O)/C(=C/c2ccc(OCC(=O)O)cc2)S1`?
D1 PAM: 0; TRHR PAM: -3; D1 antagonist: -3; D1 ag: 4; TRHR agonist: 0

Results for Cc1nn(CC(=O)NCc2ccccc2Cl)c(=O)c2cccn12 ?
D1 PAM: 0; TRHR PAM: -4; D1 antagonist: -7; D1 ag: 2; TRHR agonist: 0

Results for C/C(=N\NC(=O)CSCc1ccccc1Cl)c1cc(O)ccc1O ?
D1 PAM: -9; TRHR PAM: -1; D1 antagonist: -37*; D1 ag: 5; TRHR agonist: 1

How did CC(C)CN1C(=O)C(=O)N(CC(=O)c2ccc[nH]2)C1=O do in these assays?
D1 PAM: 8; TRHR PAM: 19; D1 antagonist: 0; D1 ag: 2; TRHR agonist: -2

How did O=C(Nc1ccc(F)cc1)c1sc(Cl)nc1-c1ccccc1 do in these assays?
D1 PAM: 1; TRHR PAM: 0; D1 antagonist: 16; D1 ag: -1; TRHR agonist: 1

What do the screens show for `Cc1ccc(CNc2nc3c(S(=O)(=O)c4ccccc4)nnn3c3ccsc23)cc1`?
D1 PAM: 0; TRHR PAM: -1; D1 antagonist: 7; D1 ag: 3; TRHR agonist: 1

What do the screens show for `FC(F)(F)c1ccc(NC(=S)NC2CCCCC2)cc1`?
D1 PAM: -11; TRHR PAM: -8; D1 antagonist: -44*; D1 ag: 20; TRHR agonist: 1

Results for CC(NC(=O)c1ccccc1Cl)C(=O)Nc1ccc2c(c1)OCO2 (stereo not drawn) ?
D1 PAM: 2; TRHR PAM: -22; D1 antagonist: -83*; D1 ag: 1; TRHR agonist: 0

Results for CN(C)C(=O)CSc1nnc(CCCCCNC(=O)OC(C)(C)C)o1 ?
D1 PAM: -2; TRHR PAM: 1; D1 antagonist: -9; D1 ag: 4; TRHR agonist: 0

What do the screens show for `CN1/C(=C\P(=O)(N(C)C)N(C)C)C(C)(C)c2ccccc21`?
D1 PAM: -3; TRHR PAM: -4; D1 antagonist: -37*; D1 ag: 8; TRHR agonist: 2

Results for O=C(NCCCn1ccnc1)/C(=C/c1ccc(Cl)cc1)NC(=O)c1ccccc1 ?
TRHR PAM: -2; D1 antagonist: 6; D1 ag: 2; TRHR agonist: -1

What do the screens show for `Cc1ccc(-c2c(C(=O)N3CCN(c4cccc(C)c4)C(C)C3)oc(=O)c3ccccc23)cc1` (stereo not drawn)?
D1 PAM: -3; TRHR PAM: 4; D1 antagonist: -37*; D1 ag: -1; TRHR agonist: 0

Results for COc1cccc(NC(=O)Cn2c(=O)n(-c3ccc(Cl)cc3)c(=O)c3oc4ccccc4c32)c1 ?
D1 PAM: -6; TRHR PAM: -1; D1 antagonist: 0; D1 ag: 4; TRHR agonist: 1

What do the screens show for `COc1cc(OC)cc(-c2cc3nc(C)c(CCC(=O)Nc4ccc(F)c(Cl)c4)c(C)n3n2)c1`?
D1 PAM: -2; TRHR PAM: -2; D1 antagonist: -9; D1 ag: 2; TRHR agonist: 0

How did Cc1ccc(CSc2ccc(S(=O)(=O)N3CCCC3)cn2)cc1 do in these assays?
D1 PAM: -4; TRHR PAM: -10; D1 antagonist: -21; D1 ag: 10; TRHR agonist: 0

How did O=C(O)c1cccnc1SCc1cccc(Cl)c1 do in these assays?
D1 PAM: -13; TRHR PAM: -27; D1 antagonist: -40*!; D1 ag: 1; TRHR agonist: 0

Screening results: PubChem BioAssay, National Center for Advancing Translational Sciences (NCATS)
